# Reference: the supplement of paper PMC6897291
# How the values were obtained:
# [1] = system: U-2932; assay: growth inhibition by drug alone (1 - RLU/untreated control) (fraction); higher = stronger inhibition; settings: 177Lu-lilotomab satetraxetan 0 ug/ml
# Summary of the method: (§1)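 RIVA or U-2932 cells, untreated or pretreated 18 h with a radiolabelled anti-CD37 antibody conjugate (~600 MBq/mg; 0.5 µg/ml RIVA, 1 µg/ml U-2932), were washed and seeded at 3,000 cells/well on plates pre-printed with the Selleck Cambridge Cancer Compound library. Doses were 10/100 nM (RIVA) or 10/1,000 nM (U-2932). RealTime-Glo luminescence was read daily from day 3 after 1 h at 37°C. Growth inhibition is 1 − RLU/mean of 48 untreated no-drug wells per plate.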
# [2] = system: RIVA; assay: as above; settings: 177Lu-lilotomab satetraxetan 0 ug/ml
# Summary of the method: as §1
# [3] = system: U-2932; assay: growth inhibition by drug plus 177Lu-lilotomab satetraxetan (1 - RLU/untreated control) (fraction); higher = stronger inhibition; settings: 177Lu-lilotomab satetraxetan 1 ug/ml
# Summary of the method: as §1
# [4] = system: RIVA; assay: as above; settings: 177Lu-lilotomab satetraxetan 0.5 ug/ml
# Summary of the method: as §1
SMILES,"growth inhibition by drug alone ([1]; 10 nM, time (day): 3)","growth inhibition by drug alone ([1]; 10 nM, time (day): 4)","growth inhibition by drug alone ([1]; 10 nM, time (day): 5)","growth inhibition by drug alone ([1]; 10 nM, time (day): 6)","growth inhibition by drug alone ([1]; 1000 nM, time (day): 3)","growth inhibition by drug alone ([1]; 1000 nM, time (day): 4)","growth inhibition by drug alone ([1]; 1000 nM, time (day): 5)","growth inhibition by drug alone ([1]; 1000 nM, time (day): 6)","growth inhibition by drug alone ([2]; 10 nM, time (day): 3)","growth inhibition by drug alone ([2]; 10 nM, time (day): 4)","growth inhibition by drug alone ([2]; 10 nM, time (day): 5)","growth inhibition by drug alone ([2]; 10 nM, time (day): 6)","growth inhibition by drug alone ([2]; 100 nM, time (day): 3)","growth inhibition by drug alone ([2]; 100 nM, time (day): 4)","growth inhibition by drug alone ([2]; 100 nM, time (day): 5)","growth inhibition by drug alone ([2]; 100 nM, time (day): 6)","growth inhibition by drug plus 177Lu-lilotomab satetraxetan ([3]; 10 nM, time (day): 3)","growth inhibition by drug plus 177Lu-lilotomab satetraxetan ([3]; 10 nM, time (day): 4)","growth inhibition by drug plus 177Lu-lilotomab satetraxetan ([3]; 10 nM, time (day): 5)","growth inhibition by drug plus 177Lu-lilotomab satetraxetan ([3]; 10 nM, time (day): 6)","growth inhibition by drug plus 177Lu-lilotomab satetraxetan ([3]; 1000 nM, time (day): 3)","growth inhibition by drug plus 177Lu-lilotomab satetraxetan ([3]; 1000 nM, time (day): 4)","growth inhibition by drug plus 177Lu-lilotomab satetraxetan ([3]; 1000 nM, time (day): 5)","growth inhibition by drug plus 177Lu-lilotomab satetraxetan ([3]; 1000 nM, time (day): 6)","growth inhibition by drug plus 177Lu-lilotomab satetraxetan ([4]; 10 nM, time (day): 3)","growth inhibition by drug plus 177Lu-lilotomab satetraxetan ([4]; 10 nM, time (day): 4)","growth inhibition by drug plus 177Lu-lilotomab satetraxetan ([4]; 10 nM, time (day): 5)","growth inhibition by drug plus 177Lu-lilotomab satetraxetan ([4]; 10 nM, time (day): 6)","growth inhibition by drug plus 177Lu-lilotomab satetraxetan ([4]; 100 nM, time (day): 3)","growth inhibition by drug plus 177Lu-lilotomab satetraxetan ([4]; 100 nM, time (day): 4)","growth inhibition by drug plus 177Lu-lilotomab satetraxetan ([4]; 100 nM, time (day): 5)","growth inhibition by drug plus 177Lu-lilotomab satetraxetan ([4]; 100 nM, time (day): 6)"
COCC[n+]1c2c(n(Cc3cnccn3)c1C)C(=O)c1ccccc1C2=O,0.948,0.947,0.963,0.974,0.989,0.989,0.989,0.989,0.984,0.981,0.98,0.981,0.98,0.979,0.98,0.979,0.945,0.95,0.969,0.977,0.988,0.988,0.989,0.991,0.988,0.985,0.986,0.986,0.986,0.989,0.989,0.989
O=C(O)CCCc1ccccc1 [4-Phenylbutyrate],0.0701,0.0509,0.00363,-0.192,0.0343,0.0446,-0.0113,-0.154,-0.0798,-0.0476,-0.148,-0.516,-0.401,-0.277,-0.308,-0.483,0.0355,0.105,0.141,0.163,0.0377,0.0642,0.124,0.195,0.43,0.538,0.547,0.56,0.419,0.5,0.507,0.511
CN[C@@H](C)C(=O)N[C@H]1CN(C(=O)CC(C)C)CC[C@H]2CC[C@@H](C(=O)NC(c3ccccc3)c3ccccc3)N2C1=O,0.0554,0.0151,-0.0459,-0.197,-0.059,-0.0374,-0.0798,-0.0575,0.00534,-0.116,-0.171,-0.417,-0.168,-0.227,-0.25,-0.406,-0.0234,-0.00591,0.0157,0.0545,-0.0193,0.0475,0.055,0.159,0.456,0.56,0.581,0.599,0.456,0.551,0.567,0.544
NC(=O)Nc1sc(-c2ccc(F)cc2)cc1C(N)=O,0.0734,0.0553,0.0297,-0.262,0.197,0.229,0.176,0.239,-0.0481,-0.0689,-0.274,-0.781,-0.446,-0.283,-0.285,-0.444,0.0182,0.0728,0.0938,0.118,0.334,0.356,0.397,0.502,0.484,0.574,0.584,0.586,0.259,0.411,0.413,0.434
CNC(=O)c1ccccc1Sc1ccc2c(/C=C/c3ccccn3)n[nH]c2c1 [Axitinib],-0.00761,0.0176,0.0231,-0.0205,0.0126,0.0489,-0.0091,-0.0631,-0.0928,-0.118,-0.216,-0.609,-0.116,-0.0759,-0.117,-0.195,0.0328,0.0444,0.0505,0.163,-0.0364,0.0807,0.114,0.196,0.405,0.507,0.522,0.533,0.439,0.479,0.492,0.484
Cc1nnc(C(C)C)n1C1C[C@H]2CC[C@@H](C1)N2CC[C@H](NC(=O)C1CCC(F)(F)CC1)c1ccccc1 (stereo in doubt) [Maraviroc],0.125,0.118,0.0854,-0.0157,0.0827,0.0764,-0.0104,-0.122,0.071,0.0921,0.049,-0.0807,0.1,0.0864,0.0269,-0.0532,0.128,0.146,0.143,0.239,0.0251,0.112,0.105,0.201,0.542,0.609,0.618,0.645,0.545,0.593,0.587,0.584
